# The panel holds about 83,000 compounds, 20% with a hit somewhere; the sample as a whole holds those more often.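 Note: values are percent growth. 100 is the growth of untreated cells, values between 100 and 0 indicate rising inhibition; between -100 and 0 indicates cell death.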 The source made the active and inactive calls. The calls were made as follows: active = growth percent below 10; inactive = the rest.
# Test system: T-47D breast
# Test: NCI-60 one-dose screen, 48 h (100 = growth as untreated, 0 = no growth, -100 = all killed)
# Conditions: 10 µM unless noted
row,Structure (SMILES),growth
1,COc1ccc(-n2c(SCc3n[nH]c(=S)o3)nc3ccc(Cl)cc3c2=O)cc1,97.6% (inactive)
2,CNC(=O)c1cc(Oc2ccc3nc(NC(=O)c4ccc(N5CCOCC5)c(C(F)(F)F)c4)sc3c2)ccn1,86.1% (inactive)
3,COc1ccc(/C=C(/C)c2ccc3ccc(OC)cc3[o+]2)c(O)c1,69.7% (inactive)
4,O=C1[C@H]2Cc3c([nH]c4ccccc34)[C@@H](c3ccc(Br)cc3)N2C(=O)CN1C1CCN(CC2CCCCC2)CC1,44.7% (inactive)
5,O=C(c1ccc(O)cc1)[C@@H]1CN[C@@]2(C(=O)Nc3ccccc32)[C@H]1c1ccc(F)cc1,99.3% (inactive)
6,COc1ccc(/C=C(\C#N)C(=O)N2c3ccccc3Sc3ccc(SC)cc32)cc1F,70.9% (inactive)
7,CN1CCN(Cc2ccc(NC(=O)c3cncc(C#Cc4cnn5cccnc45)c3)cc2C(F)(F)F)CC1,54.2% (inactive)
8,CCOC(=O)c1c(NC(=O)c2ccccc2C(F)(F)F)sc2c1CCC(=O)C2,15% (inactive)
9,Nc1nc(-c2cccc([N+](=O)[O-])c2)c(N=Nc2ccccc2)s1,40.5% (inactive)
10,Cc1ccc(C(=O)NN2C(=O)/C(=C/C=C/c3ccco3)SC2=S)cc1,95.4% (inactive)
11,Cc1nc(-c2ccccc2O)ccc1C(=O)N=Nc1c(O)[nH]c2ccc(Br)cc12,88.9% (inactive)
12,NS(=O)(=O)c1ccc(-n2cc(-c3cccc(NC(=O)c4ccc(N5CCOCC5)c(C(F)(F)F)c4)c3)nn2)cc1,4.61% (active)
13,CCc1cccc(NC(=O)CNc2cc(S(=O)(=O)N(C)C)cc(C)c2C)c1,88.8% (inactive)
14,COc1ccc(-c2nc3cccc(O)c3c(=O)n2Cc2ccccc2)cc1COc1ccc(NC(C)=O)cc1,76.5% [3 µM] (inactive)
15,O=C(CN1CCN(c2cc(=O)n(-c3ccccc3)c3ccccc23)CC1)Nc1nc(-c2ccc(Cl)cc2)cs1,24.3% (inactive)
16,Cc1c(Cl)cccc1S(=O)(=O)Nc1ccc2c(c1)C(=O)N(C1CCC(=O)NC1=O)C2=O (stereo unspecified),44% (inactive)
17,C#CC(=O)N(c1ccc(OC)cc1OC)C(C(=O)NCC(=O)OCC)c1cccs1 (stereo unspecified),38.1% (inactive)
18,COc1ccccc1N1CCN(C2=CC(=O)C(C)=C(C)C2=O)CC1,91.1% (inactive)
19,COc1cc(/C=C2\C(=O)Nc3ccccc32)ccc1OCc1ccc(Cl)cc1,107% (inactive)

row,Structure (SMILES),growth
1,Nc1ncc(-c2ccc3ncnc(N4CCc5cc(F)c(F)cc54)c3c2)cn1,4.14% (active)
2,COc1ccc(-c2nc(C(Cl)Cl)nc3cc(-c4ccccc4)nn23)cc1,45.8% (inactive)
3,Cc1cc(-c2ccc(Cl)cc2)n(Cc2nnc(SCC(=O)Nc3ccc(S(N)(=O)=O)cc3)n2-c2ccc([N+](=O)[O-])cc2)n1,70.3% (inactive)
4,CN1c2ccccc2Sc2cc(C=C(C#N)C#N)ccc21,92.6% (inactive)
5,CC(C)(C)c1ccc(-c2nnc(-c3nc4ccccc4nc3Cl)o2)cc1,-70.5% (active)
6,O=C(Cn1cc[n+](CC(=O)c2ccc(-c3ccccc3)cc2)c1)Nc1cccc2cccnc12,40.4% (inactive)
7,N#Cc1cccc(/C(N)=N/C(N)=N/c2nc3ccccc3s2)c1,34.1% (inactive)
8,COc1ccccc1-n1cc(C#N)c(N)c1C(=O)c1ccc(Cl)cc1,88.3% (inactive)
9,N=c1c2cc(-c3ccccc3)oc2ncn1/N=C/c1ccc(Br)cc1,79.6% (inactive)
10,CC1(COc2ccc3ncc(C#Cc4cncc(C(=O)Nc5cccc(C(F)(F)F)c5)c4)n3n2)COC1,78.9% (inactive)
11,Cc1cc(C(NC(=O)CCCCCNc2cccc3c2C(=O)N(C2CCC(=O)NC2=O)C3=O)c2ccc3c(c2)OC(F)(F)O3)c(O)c2ncccc12 (stereo unspecified),67.6% (inactive)
12,N#Cc1c(NC(=O)c2cccc(C(F)(F)F)c2F)sc2c1CCC(=O)C2,-3.25% (active)
13,O=C(CN1CCN(c2cc(=O)n(-c3ccccc3)c3ccccc23)CC1)Nc1nc(-c2ccccc2)cs1,16.6% (inactive)
14,CN(C)CCCOc1ccc2c(c1)CN(C(=O)c1cc(C(=O)N3Cc4cccc(F)c4C3)ccc1O)C2,100% (inactive)
15,O=C(CSc1nnc(-c2ccc(Cl)cc2)n1-c1ccccc1)Nc1ccc(Br)cc1,8.35% (active)
16,CC1(C)CC[C@]23CC[C@]4(C)[C@H](CC[C@@H]5[C@@]6(C)CCCN(CO)C(C)(C)[C@@H]6CC[C@]54C)[C@H]2[C@H]1OC3,57.3% (inactive)
17,COc1ccc(CCN2C(=O)CSC2=S)cc1,50.7% (inactive)
18,CCn1c(SCC(=O)Nc2cccc(C(=O)/C=C/c3ccc(C)cc3)c2)nc2ccccc2c1=O,70.7% (inactive)
19,O=C1[C@@H]2Cc3c([nH]c4ccccc34)[C@H](c3c(Cl)cccc3Cl)N2C(=O)CN1C1CCN(CC2CCCCC2)CC1,61% (inactive)

# Test system: BT-549 breast
# Test: as above
# Conditions: 10 µM unless noted
row,Structure (SMILES),growth
1,COc1ccc(-n2c(SCc3n[nH]c(=S)o3)nc3ccc(Cl)cc3c2=O)cc1,115% (inactive)
2,CNC(=O)c1cc(Oc2ccc3nc(NC(=O)c4ccc(N5CCOCC5)c(C(F)(F)F)c4)sc3c2)ccn1,94% (inactive)
3,COc1ccc(/C=C(/C)c2ccc3ccc(OC)cc3[o+]2)c(O)c1,87.9% (inactive)
4,O=C1[C@H]2Cc3c([nH]c4ccccc34)[C@@H](c3ccc(Br)cc3)N2C(=O)CN1C1CCN(CC2CCCCC2)CC1,-3.47% (active)
5,O=C(c1ccc(O)cc1)[C@@H]1CN[C@@]2(C(=O)Nc3ccccc32)[C@H]1c1ccc(F)cc1,79.7% (inactive)
6,COc1ccc(/C=C(\C#N)C(=O)N2c3ccccc3Sc3ccc(SC)cc32)cc1F,104% (inactive)
7,CN1CCN(Cc2ccc(NC(=O)c3cncc(C#Cc4cnn5cccnc45)c3)cc2C(F)(F)F)CC1,47.1% (inactive)
8,CCOC(=O)c1c(NC(=O)c2ccccc2C(F)(F)F)sc2c1CCC(=O)C2,11.1% (inactive)
9,Nc1nc(-c2cccc([N+](=O)[O-])c2)c(N=Nc2ccccc2)s1,73.2% (inactive)
10,Cc1ccc(C(=O)NN2C(=O)/C(=C/C=C/c3ccco3)SC2=S)cc1,137% (inactive)
11,Cc1nc(-c2ccccc2O)ccc1C(=O)N=Nc1c(O)[nH]c2ccc(Br)cc12,102% (inactive)
12,NS(=O)(=O)c1ccc(-n2cc(-c3cccc(NC(=O)c4ccc(N5CCOCC5)c(C(F)(F)F)c4)c3)nn2)cc1,73.2% (inactive)
13,CCc1cccc(NC(=O)CNc2cc(S(=O)(=O)N(C)C)cc(C)c2C)c1,97.3% (inactive)
14,COc1ccc(-c2nc3cccc(O)c3c(=O)n2Cc2ccccc2)cc1COc1ccc(NC(C)=O)cc1,55.4% [3 µM] (inactive)
15,O=C(CN1CCN(c2cc(=O)n(-c3ccccc3)c3ccccc23)CC1)Nc1nc(-c2ccc(Cl)cc2)cs1,46.5% (inactive)
16,Cc1c(Cl)cccc1S(=O)(=O)Nc1ccc2c(c1)C(=O)N(C1CCC(=O)NC1=O)C2=O (stereo unspecified),63.9% (inactive)
17,C#CC(=O)N(c1ccc(OC)cc1OC)C(C(=O)NCC(=O)OCC)c1cccs1 (stereo unspecified),70.3% (inactive)
18,COc1ccccc1N1CCN(C2=CC(=O)C(C)=C(C)C2=O)CC1,104% (inactive)
19,COc1cc(/C=C2\C(=O)Nc3ccccc32)ccc1OCc1ccc(Cl)cc1,109% (inactive)

row,Structure (SMILES),growth
1,Nc1ncc(-c2ccc3ncnc(N4CCc5cc(F)c(F)cc54)c3c2)cn1,12.3% (inactive)
2,COc1ccc(-c2nc(C(Cl)Cl)nc3cc(-c4ccccc4)nn23)cc1,38.4% (inactive)
3,Cc1cc(-c2ccc(Cl)cc2)n(Cc2nnc(SCC(=O)Nc3ccc(S(N)(=O)=O)cc3)n2-c2ccc([N+](=O)[O-])cc2)n1,116% (inactive)
4,CN1c2ccccc2Sc2cc(C=C(C#N)C#N)ccc21,110% (inactive)
5,CC(C)(C)c1ccc(-c2nnc(-c3nc4ccccc4nc3Cl)o2)cc1,104% (inactive)
6,O=C(Cn1cc[n+](CC(=O)c2ccc(-c3ccccc3)cc2)c1)Nc1cccc2cccnc12,57.4% (inactive)
7,N#Cc1cccc(/C(N)=N/C(N)=N/c2nc3ccccc3s2)c1,49.3% (inactive)
8,COc1ccccc1-n1cc(C#N)c(N)c1C(=O)c1ccc(Cl)cc1,92.7% (inactive)
9,N=c1c2cc(-c3ccccc3)oc2ncn1/N=C/c1ccc(Br)cc1,101% (inactive)
10,CC1(COc2ccc3ncc(C#Cc4cncc(C(=O)Nc5cccc(C(F)(F)F)c5)c4)n3n2)COC1,128% (inactive)
11,Cc1cc(C(NC(=O)CCCCCNc2cccc3c2C(=O)N(C2CCC(=O)NC2=O)C3=O)c2ccc3c(c2)OC(F)(F)O3)c(O)c2ncccc12 (stereo unspecified),36.6% (inactive)
12,N#Cc1c(NC(=O)c2cccc(C(F)(F)F)c2F)sc2c1CCC(=O)C2,-22.7% (active)
13,O=C(CN1CCN(c2cc(=O)n(-c3ccccc3)c3ccccc23)CC1)Nc1nc(-c2ccccc2)cs1,67.1% (inactive)
14,CN(C)CCCOc1ccc2c(c1)CN(C(=O)c1cc(C(=O)N3Cc4cccc(F)c4C3)ccc1O)C2,125% (inactive)
15,O=C(CSc1nnc(-c2ccc(Cl)cc2)n1-c1ccccc1)Nc1ccc(Br)cc1,36.7% (inactive)
16,CC1(C)CC[C@]23CC[C@]4(C)[C@H](CC[C@@H]5[C@@]6(C)CCCN(CO)C(C)(C)[C@@H]6CC[C@]54C)[C@H]2[C@H]1OC3,85.5% (inactive)
17,COc1ccc(CCN2C(=O)CSC2=S)cc1,112% (inactive)
18,CCn1c(SCC(=O)Nc2cccc(C(=O)/C=C/c3ccc(C)cc3)c2)nc2ccccc2c1=O,93.3% (inactive)
19,O=C1[C@@H]2Cc3c([nH]c4ccccc34)[C@H](c3c(Cl)cccc3Cl)N2C(=O)CN1C1CCN(CC2CCCCC2)CC1,63.2% (inactive)
